# The supplement of paper PMC8728848
# Only a selection was taken, and the strongest signals are over-represented in it overall.
# B1: CrataBL (Crataeva tapia), C0HJA4 (protein)
# chain: AILTGVPYYILPSTSRAGFSPDNLRKNTSQLSCPLDLITQLRFPRRIGVPVIFTPQNSSLKVVPLSHNLNIHTCSDLWFCPESKIWTVKSSLTHGGSVVTTGGTFRSLGSWFRIERHGDSYKLVHCPRGSTPCRDVGIETVGGGGRRYLAPRDRPLAVRFTRASG
# Legend:
# Experiment in all cases: glycan array binding signal (z-score within array); higher = stronger binding
# Details in all cases: glycan notation: IUPAC condensed, linker removed
# [1] = molecular target: Fuc(a1-2)Gal(b1-3)GlcNAc(b1-3)GalNAc
# Method in brief: (§1)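 From the Consortium for Functional Glycomics database, 3228 arrays were curated, keeping only those whose protein sequence was available. Binding is given as a within-array Z-score averaged across arrays sharing a protein sequence and across linkers. Negative Z-scores can be read as non-binding.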
# [2] = molecular target: Fuc(a1-2)Gal(b1-4)GlcNAc
# Method in brief: as §1
# [3] = molecular target: Fuc(a1-2)Gal(b1-4)GlcNAc(b1-3)Gal(b1-4)GlcNAc
# Method in brief: as §1
# [4] = molecular target: Fuc(a1-2)Gal6S(b1-3)GlcNAc6S
# Method in brief: as §1
# [5] = molecular target: Fuc(a1-2)[Gal(a1-3)]Gal(b1-4)[Fuc(a1-3)]GlcNAc(b1-3)GalNAc
# Method in brief: as §1
# [6] = molecular target: Fuc(a1-2)[GalNAc(a1-3)]Gal(b1-4)GlcNAc(b1-2)Man
# Method in brief: as §1
# [7] = molecular target: Fuc(a1-3)[Gal(b1-4)]GlcNAc(b1-2)Man(a1-3)[Fuc(a1-3)[Gal(b1-4)]GlcNAc(b1-2)Man(a1-6)]Man(b1-4)GlcNAc(b1-4)GlcNAc
# Method in brief: as §1
# [8] = molecular target: Fuc(a1-3)[Gal(b1-4)]GlcNAc(b1-6)[Gal(b1-3)GlcNAc(b1-3)]Gal(b1-4)Glc
# Method in brief: as §1
# [9] = molecular target: Fuc(a1-3)[GalNAc(b1-4)]GlcNAc6S
# Method in brief: as §1
# [10] = molecular target: Gal(a1-3)Gal(b1-3)GlcNAc(b1-3)GalNAc
# Method in brief: as §1
# [11] = molecular target: Gal(a1-3)Gal(b1-4)Glc
# Method in brief: as §1
# [12] = molecular target: Gal(a1-4)Gal(b1-3)GlcNAc(b1-2)Man(a1-3)[Gal(a1-4)Gal(b1-3)GlcNAc(b1-2)Man(a1-6)]Man(b1-4)GlcNAc(b1-4)GlcNAc
# Method in brief: as §1
# [13] = molecular target: Gal(b1-3)GlcNAc(b1-2)Man
# Method in brief: as §1
# [14] = molecular target: Gal(b1-3)[Fuc(a1-4)]GlcNAc(b1-3)Gal(b1-3)[Fuc(a1-4)]GlcNAc
# Method in brief: as §1
# [15] = molecular target: Gal(b1-3)[Neu5Ac(b2-6)]GalNAc
# Method in brief: as §1
# [16] = molecular target: Gal(b1-4)GlcNAc(b1-2)Man(a1-3)[Gal(b1-4)GlcNAc(b1-2)Man(a1-6)][GlcNAc(b1-4)]Man(b1-4)GlcNAc(b1-4)[Fuc(a1-6)]GlcNAc
# Method in brief: as §1
# [17] = molecular target: Gal(b1-4)GlcNAc(b1-2)[Gal(b1-4)GlcNAc(b1-4)]Man(a1-3)[GlcNAc(b1-4)][Gal(b1-4)GlcNAc(b1-2)Man(a1-6)]Man(b1-4)GlcNAc(b1-4)GlcNAc
# Method in brief: as §1
# [18] = molecular target: Gal(b1-4)GlcNAc(b1-3)Gal(b1-4)GlcNAc(b1-2)Man(a1-3)[Gal(b1-4)GlcNAc(b1-3)Gal(b1-4)GlcNAc(b1-2)Man(a1-6)]Man(b1-4)GlcNAc(b1-4)[Fuc(a1-6)]GlcNAc
# Method in brief: as §1
# [19] = molecular target: Gal(b1-4)GlcNAc(b1-3)Gal(b1-4)GlcNAc(b1-3)Gal(b1-4)GlcNAc(b1-3)Gal(b1-4)GlcNAc(b1-3)Gal(b1-4)GlcNAc(b1-2)Man(a1-3)[Gal(b1-4)GlcNAc(b1-3)Gal(b1-4)GlcNAc(b1-3)Gal(b1-4)GlcNAc(b1-3)Gal(b1-4)GlcNAc(b1-3)Gal(b1-4)GlcNAc(b1-2)Man(a1-6)]Man(b1-4)GlcNAc(b1-4)GlcNAc
# Method in brief: as §1
# [20] = molecular target: Gal(b1-4)GlcNAc(b1-3)Gal(b1-4)GlcNAc(b1-3)Gal(b1-4)GlcNAc(b1-3)Gal(b1-4)GlcNAc(b1-3)Gal(b1-4)GlcNAc(b1-2)Man(a1-3)[Gal(b1-4)GlcNAc(b1-3)Gal(b1-4)GlcNAc(b1-3)Gal(b1-4)GlcNAc(b1-3)Gal(b1-4)GlcNAc(b1-3)Gal(b1-4)GlcNAc(b1-2)Man(a1-6)]Man(b1-4)GlcNAc(b1-4)[Fuc(a1-6)]GlcNAc
# Method in brief: as §1
# [21] = molecular target: Gal(b1-4)GlcNAc(b1-6)[Gal(b1-4)GlcNAc(b1-3)]GalNAc
# Method in brief: as §1
# [22] = molecular target: Gal3S(b1-4)GlcNAc
# Method in brief: as §1
# [23] = molecular target: Gal3S(b1-4)[Fuc(a1-3)]GlcNAc6S
# Method in brief: as §1
# [24] = molecular target: Gal3S4S(b1-4)GlcNAc
# Method in brief: as §1
# [25] = molecular target: Gal3S6S(b1-4)GlcNAc
# Method in brief: as §1
binder,measurement,setting,value
B1,glycan array binding signal (z-score),[1],-0.444
same,glycan array binding signal (z-score),[2],-0.486
same,glycan array binding signal (z-score),[3],-0.497
same,glycan array binding signal (z-score),[4],5.81
same,glycan array binding signal (z-score),[5],-0.054
same,glycan array binding signal (z-score),[6],-0.507
same,glycan array binding signal (z-score),[7],-0.41
same,glycan array binding signal (z-score),[8],-0.443
same,glycan array binding signal (z-score),[9],0.386
same,glycan array binding signal (z-score),[10],-0.383
same,glycan array binding signal (z-score),[11],-0.243
same,glycan array binding signal (z-score),[12],-0.451
same,glycan array binding signal (z-score),[13],-0.207
same,glycan array binding signal (z-score),[14],-0.412
same,glycan array binding signal (z-score),[15],-0.333
same,glycan array binding signal (z-score),[16],-0.533
same,glycan array binding signal (z-score),[17],-0.465
same,glycan array binding signal (z-score),[18],-0.376
same,glycan array binding signal (z-score),[19],-0.247
same,glycan array binding signal (z-score),[20],-0.276
same,glycan array binding signal (z-score),[21],-0.237
same,glycan array binding signal (z-score),[22],-0.021
same,glycan array binding signal (z-score),[23],5.22
same,glycan array binding signal (z-score),[24],2.38
same,glycan array binding signal (z-score),[25],3.14
